In the supplement of paper PMC6555819:

Experiments:
Experiment in all cases: PBM binding z-score (relative to random genomic background probes); higher = stronger binding; sequences stand for … in GC…GCGATTGACAGCGTAGAATGAAGG
[1] = system: FXR:RXRa (NR concentration 270 nM, RXRa partner concentration 90 nM)
How it was run: (§1)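 Antibodies against each partner of ligand-free nuclear receptor dimers (one per run) detected binding on custom Agilent 4×180K protein-binding microarrays after 1 h incubation. The double-stranded probes had 34-nt variable regions carrying direct-repeat seeds, single-nucleotide variants, half-site ablations and random human genomic background sequences. Binding z-scores, from regression-normalized fluorescence, use the random background probes as reference.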

[2] = system: LXRa:RXRa (NR concentration 270 nM, RXRa partner concentration 90 nM)
How it was run: as §1

[3] = system: LXRa homodimer (NR concentration 270 nM)
How it was run: as §1

[4] = system: LXRb:RXRa (NR concentration 270 nM, RXRa partner concentration 90 nM)
How it was run: as §1

[5] = system: LXRb homodimer (NR concentration 270 nM)
How it was run: as §1

[6] = system: PPARa:RXRa (NR concentration 270 nM, RXRa partner concentration 90 nM)
How it was run: as §1

[7] = system: PPARg:RXRa 270nM:90nM, anti-RXR (NR concentration 270 nM, RXRa partner concentration 90 nM)
How it was run: as §1

[8] = system: PPARg:RXRa 30nM:10nM, anti-RXR (NR concentration 30 nM, RXRa partner concentration 10 nM)
How it was run: as §1

[9] = system: PPARg:RXRa 90nM:30nM, anti-RXR (NR concentration 90 nM, RXRa partner concentration 30 nM)
How it was run: as §1

Row | Sequence | PBM binding z-score [1] | PBM binding z-score [2] | PBM binding z-score [3] | PBM binding z-score [4] | PBM binding z-score [5] | PBM binding z-score [6] | PBM binding z-score [7] | PBM binding z-score [8] | PBM binding z-score [9]
1 | CAAACTAGGTCAAGGTCAAATTCGGTTTGTGCCA | 6.94 | 5.69 | 5.04 | 5.06 | 2.23 | 6.07 | 7.8 | 6.71 | 8.35
2 | ACTCGGAGGACAGAGGTCAGAGCTACGCCAGTGA | 2.85 | 3.27 | 0.56 | 2.62 | -0.0333 | 3.83 | 4.96 | 2.62 | 4.8
3 | GATACAGGGTGAGCTAGAGGCCAGAGTATGGAAA | -0.454 | -0.464 | -0.638 | -0.678 | -1.4 | 0.23 | -0.0418 | -0.29 | -0.422
4 | ACTAGGAGGACAAAGGTCAGAGCTACGCCAGTGA | 4.32 | 4.18 | 1.5 | 3.58 | 0.612 | 5.33 | 8.36 | 7.87 | 8.99
5 | ACTAGCAGGCCAAAGGTCACTCAAGATTAGTCCG | 4.72 | 4.93 | 2.36 | 4.8 | 0.456 | 6.05 | 8.65 | 8.65 | 9.39
6 | ATATGTAGGTTAGCTGGGGTCATTCCGACTAGGC | 4.03 | 5.97 | 3.23 | 4.79 | 1.3 | 5.14 | 5.12 | 2.35 | 4.36
7 | CAAACTAGGTCAAAGGTCAACGTCGAGCCAACCA | 8.3 | 7.18 | 5.23 | 7.01 | 2.37 | 7.5 | 11.3 | 13.9 | 14.4
8 | TCATATAGGTAATAAAGGTGAAAGTCGGCATCTA | 1.82 | 2.15 | 0.741 | 1.79 | 0.336 | 3.1 | 4.44 | 4.71 | 4.65
9 | ATATGTAGGTCATCGGGTCATTCAGTTTGCGCAT | 6.61 | 5.82 | 4.84 | 4.74 | 1.76 | 6.46 | 8.12 | 6.72 | 8.81
10 | CCTGCTAGGTCAAGGGTCAGCTAAAGCAGCTCGC | 6.02 | 4.62 | 0.429 | 3.85 | -0.198 | 5.91 | 8.48 | 7.78 | 9.4
11 | CTAACTAGGTCACAGAGGTCAAAGTCCGTGCGTA | 7.38 | 6.55 | 7.37 | 6.19 | 2.21 | 6.62 | 8.54 | 7.16 | 9.04
12 | ATATCTAGGTAAAAGTTCAGTGAATCCCGAGGAT | 0.694 | 1.43 | 1.24 | 1.15 | 0.657 | 5.76 | 9.29 | 9.08 | 10.4
13 | CAAACTAGGTCACGAAAGGTCAAAGTTGAATGAC | 7.31 | 8.11 | 8.31 | 7.43 | 2.68 | 6.6 | 8.55 | 7.45 | 8.74
14 | CGTCCAAGGTCAGCAGGTCAGAGAAAGCGACGTG | 6.51 | 4.01 | 0.793 | 3.26 | -0.208 | 4.78 | 5.15 | 1.61 | 3.69
15 | GATACAGGGTCAGCTAGAGGTCAGAGTATGGAAA | 6 | 5.81 | 3.45 | 4.98 | 0.386 | 5.57 | 5.22 | 1.99 | 3.52
16 | CCAGACAGGTGAAAGGTCACTCAGTCTGGTACGC | 5.43 | 5.49 | 2.57 | 4.91 | 0.389 | 6.31 | 8.84 | 7.76 | 8.99
17 | AGTAAAAGTTCACTAGGTAACGTAAGATTCAGCT | 4.14 | 4.44 | 3.1 | 2.6 | 1.17 | 4.32 | 5 | 2.09 | 4.23
18 | CTAACTAGGTCAAGGTCAAAGTCGGTTTGTGCCA | 6.55 | 5.3 | 4.54 | 4.54 | 1.41 | 6.04 | 7.82 | 7.09 | 8.36
19 | GCTTCCGGGTCAAAGGTTATAGCATGAATAGAAT | 7.32 | 5.48 | 0.542 | 5.76 | 0.776 | 6.97 | 9.9 | 10.7 | 11.4
20 | AATACAGGGTCACTAGGTCAGAGTAGGTACGAAT | 6.69 | 5.67 | 2.22 | 4.43 | 1.37 | 6.03 | 7.62 | 4.74 | 7.08
21 | CGTCCAACGTCAAGGTCAGTGAAAGAGACTCGAA | 1.22 | 1.12 | -0.198 | 1.28 | -0.439 | 2.04 | 0.216 | -0.429 | -0.211
22 | CGTCCAAGGTCAGAGAGGTCAGTGACTGCCGAGT | 6.33 | 5.11 | 3.23 | 4.11 | 0.108 | 4.74 | 4.2 | 1 | 2.64
23 | CCTACTGGGCCAAAGGTCATAGATTCCAATGCTC | 4.64 | 4.61 | 3.46 | 4.47 | 0.244 | 6.34 | 10.5 | 11 | 11.5
24 | TATACAGGGTCAAAGGGCAGAGTACGAATGTCGA | 7.38 | 6.55 | 3.16 | 5.44 | 3.33 | 6.52 | 8.53 | 7.25 | 8.56
25 | TTATCAAGGTGAAAGGTCGTTGATGCACGCCTTG | 3.92 | 3.41 | 0.476 | 2.84 | 0.104 | 5.86 | 9.22 | 9.21 | 11
26 | ATCTCTAGGTGAAAGTTCAGTGAATCCCGAGGAT | 1.41 | 1.98 | 1.24 | 1.43 | 0.429 | 5.61 | 9.55 | 9.07 | 11.4
